{"source": "PubChem BioAssay (NCATS)", "note": "Results filed as inconclusive are left out. Active and inactive are the calls of the source. The call rests on the fitted dose curve; in most records, active means well fitted cell-killing curve with a large enough effect; inconclusive means small, poorly fitted or top-dose-only effect, or effect the other way; inactive means flat fitted curve, though single readings scatter. *1 amine or outer side, *2 acyl side, *3 side chain or, on linkers, in order; H or OH if unused. Where a SMILES comes first, the peptide text is derived from it. Bridges are numbered along the chain shown (N, C = ends). [ ]: non-standard residue; d: D form. The star is where a group is joined. ξ: configuration not given here. X10 = NC1=NCCC(C(N[*:1])C(=O)[*:2])N1; ΔAla(3-NHCONH2) = NC(=O)NC=C(N)C(=O)O; ξβ3hOrn = NCCCC(N)CC(=O)*; Dap = NC[CH](N)C(=O)O", "data": [{"tested_on": "HeLa", "assay": "Primary qHTS to identify gynecologic anti-cancer compounds using libraries of approved drugs and bioactive compounds (AID 1345084); further: on the % scale 0 is the no-effect control and ±100 the full control effect; nearly all actives have a fitted effect of over 55% in size", "conditions": "Gynecologic cancer cell panel viability, ATPlite luminescence, 48 h; series mostly up to 57.5 µM; activity change, negative = cytotoxicity: at the top concentration", "outline": "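Luminescence from the ATPlite ATP-monitoring reagent indicates viable cell number; lower signal means cytotoxicity. Cells received compound 16 h after seeding and were exposed for 48 h across five concentrations.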", "values": [{"smiles": "CC(=O)Nc1ccc(S(=O)(=O)Nc2cc(C)on2)cc1", "activity change, negative = cytotoxicity": "-4.76% (inactive)"}, {"smiles": "CCCCN(CCN(CCCC)C(=O)N1CCOCC1)C(=O)N1CCOCC1", "activity change, negative = cytotoxicity": "-2.1% (inactive)"}, {"smiles": "C[C@H]1C[C@H](O)c2ccsc2S1(=O)=O", "activity change, negative = cytotoxicity": "0.101% (inactive)"}, {"smiles": "NC(=O)NS(=O)(=O)c1ccc(Cl)cc1", "activity change, negative = cytotoxicity": "-9.3% (inactive)"}, {"smiles": "Cn1c(=O)c2c(ncn2CC(=O)O)n(C)c1=O", "activity change, negative = cytotoxicity": "17.9% (inactive)"}, {"smiles": "C[C@H]1NCc2cc(-c3ccc4c(=O)c(C(=O)O)cn(C5CC5)c4c3OC(F)F)ccc21", "activity change, negative = cytotoxicity": "1.97% [at 25.3 µM] (inactive)"}, {"smiles": "Cc1nc(C2CCCCC2)c(-c2ccc(S(N)(=O)=O)c(F)c2)o1", "activity change, negative = cytotoxicity": "-12.7% (inactive)"}, {"smiles": "O=c1[nH]c(=O)n([C@H]2O[C@H](CO)[C@@H](O)[C@@H]2O)cc1/C=C\\Br", "activity change, negative = cytotoxicity": "11% (inactive)"}, {"smiles": "COc1ccccc1OCC1CNC(=O)O1", "note": "(configuration not stated)", "activity change, negative = cytotoxicity": "0.357% (inactive)"}, {"smiles": "Nc1ccc([N+](=O)[O-])c(C(F)(F)F)c1", "activity change, negative = cytotoxicity": "-7.31% (inactive)"}, {"smiles": "N#CSCC(=O)O", "activity change, negative = cytotoxicity": "7.8% (inactive)"}, {"smiles": "CCCCN(CCCC)C(C(N)=O)c1ccc(OC)cc1", "note": "(configuration not stated)", "activity change, negative = cytotoxicity": "1% (inactive)"}, {"smiles": "O=C(CCCl)NCCc1ccccc1", "activity change, negative = cytotoxicity": "13.5% (inactive)"}, {"smiles": "O=[N+]([O-])c1ccc(-c2nc(-c3ccc(F)cc3)c(-c3ccncc3)[nH]2)cc1", "activity change, negative = cytotoxicity": "-0.255% (inactive)"}, {"smiles": "CCC(C(=O)NC(=O)NC(C)=O)c1ccccc1", "note": "(configuration not stated)", "activity change, negative = cytotoxicity": "-9.28% (inactive)"}, {"smiles": "CCCC(=O)OCOC(=O)C1=C(C)NC(C)=C(C(=O)OC)C1c1cccc(Cl)c1Cl", "note": "(configuration not stated)", "activity change, negative = cytotoxicity": "7% (inactive)"}, {"smiles": "Cc1ccccc1C(=O)N1CC/C(=N\\OS(=O)(=O)O)c2ccc(Cl)cc21", "activity change, negative = cytotoxicity": "7.61% (inactive)"}, {"smiles": "CC(NC(CCc1ccccc1)C(=O)O)C(=O)N1C(=O)N(C)CC1C(=O)O", "note": "(configuration not stated)", "activity change, negative = cytotoxicity": "17% (inactive)"}, {"smiles": "C1=CC2C3C=CC(C3)C2C1", "note": "(configuration not stated)", "activity change, negative = cytotoxicity": "-6.09% [at 116 µM] (inactive)"}, {"smiles": "CC1CCCCN1CCCOC(=O)c1ccc(OC2CCCCC2)cc1", "note": "(configuration not stated)", "activity change, negative = cytotoxicity": "-3.12% (inactive)"}, {"smiles": "CC(C(=O)O)c1ccc(/C=C2\\CCCCC2=O)cc1", "note": "(configuration not stated)", "activity change, negative = cytotoxicity": "0.77% (inactive)"}, {"smiles": "O=C(CO)[C@@H](O)[C@H](O)[C@@H](O)CO", "activity change, negative = cytotoxicity": "12.2% (inactive)"}, {"smiles": "CC(=O)N(CC(O)CO)c1c(I)c(C(=O)NCCO)c(I)c(C(=O)NCC(O)CO)c1I", "note": "(configuration not stated)", "activity change, negative = cytotoxicity": "1.67% (inactive)"}, {"smiles": "O=C(O)[C@H](O)[C@@H](O)[C@H](O[C@@H]1O[C@H](CO)[C@H](O)[C@H](O)[C@H]1O)[C@H](O)CO", "activity change, negative = cytotoxicity": "-11.5% (inactive)"}, {"smiles": "CCCCC(O)/C=C(C)/C=C/C=C/C(=O)N1CCCC1=O", "note": "(configuration not stated)", "activity change, negative = cytotoxicity": "6.68% (inactive)"}, {"smiles": "Cc1ncc([N+](=O)[O-])n1C", "activity change, negative = cytotoxicity": "12.5% (inactive)"}, {"smiles": "CCCN(CCC)C(=O)C(CCC(=O)OCCCN1CCN(CCOC(=O)Cc2c(C)n(C(=O)c3ccc(Cl)cc3)c3ccc(OC)cc23)CC1)NC(=O)c1ccccc1", "note": "(configuration not stated)", "activity change, negative = cytotoxicity": "-1.68% (inactive)"}, {"smiles": "COC(=O)c1c(Cl)c(Cl)c(C(=O)OC)c(Cl)c1Cl", "activity change, negative = cytotoxicity": "11.6% [at 116 µM] (inactive)"}, {"smiles": "NCCCC(N)CC(=O)NCC1NC(=O)C(CO)NC(=O)C(N)CNC(=O)C(C2CCN=C(N)N2)NC(=O)C(=CNC(N)=O)NC1=O", "note": "(stereo not drawn) (H-[Dap]S[Dap](ξβ3hOrn)[ΔAla(3-NHCONH2)][X10]; lactam 1-C; configuration not given here)", "activity change, negative = cytotoxicity": "-1.14% [at 0.462 µM] (inactive)"}, {"smiles": "CC(NN)c1ccccc1", "note": "(configuration not stated)", "activity change, negative = cytotoxicity": "0.452% [at 25.3 µM] (inactive)"}, {"smiles": "c1ccc2occc2c1", "activity change, negative = cytotoxicity": "-7.4% [at 116 µM] (inactive)"}, {"smiles": "CCCCCOc1ccc(C2SC(=O)NC2=O)cc1OCC", "note": "(configuration not stated)", "activity change, negative = cytotoxicity": "-11.2% (inactive)"}, {"smiles": "CCCc1c2oc(C(=O)O)cc(=O)c2cc2c(=O)cc(C(=O)O)n(CC)c12", "activity change, negative = cytotoxicity": "10.9% (inactive)"}, {"smiles": "COc1ccc2c(c1)CCCC2=O", "activity change, negative = cytotoxicity": "-0.186% (inactive)"}, {"smiles": "Cc1ccc(O)cc1", "activity change, negative = cytotoxicity": "11.4% (inactive)"}, {"smiles": "CC(CCc1ccc2c(c1)OCO2)NN", "note": "(configuration not stated)", "activity change, negative = cytotoxicity": "-0.16% (inactive)"}, {"smiles": "Cc1cc(=O)oc2cc(O[C@@H]3SC[C@@H](O)[C@H](O)[C@H]3O)ccc12", "activity change, negative = cytotoxicity": "7.49% (inactive)"}]}]}
